# According to PubChem BioAssay AID2685 (National Center for Advancing Translational Sciences (NCATS), 2010):
# The whole screen tested about 320,000 compounds, of which about 2,100 (0.66%) were called active. Inconclusive results (about 53%) are left out. Calls come from the whole dose curve; as a rule, active = well fitted inhibition curve with a large enough effect in the signal ratio, with a control signal flat (not every such curve was filed as active); inconclusive = small, poorly fitted or top-dose-only effect, or effect the other way, or a change in a side signal; inactive = flat fitted curve, though single readings scatter; the % refers to the signal ratio. The full list was thinned out, with actives kept by preference.
# Assay: qHTS Assay for Lipid Storage Modulators in Drosophila S3 Cells;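 for cell number change: cells counted by Cell Tracker Red CMTPX staining in the red channel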; for lipid storage change, negative = inhibition: % is set by controls: 0 for no effect and ±100 for the full control effect
# Settings: BODIPY lipid droplet fluorescence, 18-24 h, cells fed with added oleic acid; cell number change: measured here: cell count max response; series mostly up to 46.1 µM; lipid storage change, negative = inhibition: at the top concentration
# Summary of the method: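 Laser-scanning cytometry quantifies lipid droplet accumulation (500–530 nm total intensity; droplet/cell object ratio) in oleic acid-fed (400 uM added) Drosophila S3 cells treated with a concentration series. 20 uM Triacsin C defined 100% inhibition.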
# Potency is the fitted concentration of half-maximal effect.
SMILES,outcome,cell number change,"lipid storage change, negative = inhibition",Potency
Cc1ccc(-c2nnc(SCC(=O)NC3CC3)o2)cc1,–,10.3%,–,29.1 µM (active)
Cc1ccc(Cn2nnc3c(=O)[nH]c(C4CCN(S(=O)(=O)c5ccccc5)CC4)nc32)cc1,–,–,-14.5% (inactive),–
O=C(CN1CCN(C(=O)CNC(=O)c2ccc3c(c2)OCO3)CC1)Nc1ccccc1Cl,–,2.76%,5.18% (inactive),–
O=C(CN1CCN(S(=O)(=O)c2ccccc2[N+](=O)[O-])CC1)Nc1ccc(N2CCOCC2)cc1,–,26.6%,17.1% (inactive),–
COc1ccc(CCNC(=O)CN(C)S(=O)(=O)c2cccc3nsnc23)cc1OC,–,0.234%,1.44% (inactive),–
COc1cc(C(=O)OCC(=O)N2CCC(Cc3ccccc3)CC2)cc(OC)c1OC,–,–,27.5% (inactive),–
CCCCCCSc1ccc(-c2nc3ccc(C)cn3c2NC2CCCCC2)cc1,–,–,–,11.6 µM (active)
Cc1ccc(Cl)c(OCCCCN(C)Cc2ccccc2)c1,–,-11.3%,-10.2% (inactive),–
O=C(NCc1cccs1)NC1CCCCC1,inactive,3.84%,–,–
O=C(NC1CCCCC1)C1Cc2ccccc2CN1S(=O)(=O)c1ccc(F)cc1 (stereo unspecified),–,-3.73%,-0.186% (inactive),–
O=C(NN1CCOCC1)c1cc(-c2ccc(Br)s2)nc2ccccc12,–,18.5%,9.94% (inactive),–
CN(c1ccccc1)S(=O)(=O)c1ccc(C(=O)N2CCCC2)cc1,–,-4.2%,15.8% (inactive),–
CC(C)NC(=O)C(c1ccc(F)cc1)N(C(=O)CCC(=O)Nc1ccccn1)c1cccc(F)c1 (stereo unspecified),–,7.14%,24.5% (inactive),–
O=C1C(=O)N(CCN2CCOCC2)C(c2ccccn2)/C1=C(/O)c1ccccc1 (stereo unspecified),inactive,1.37%,–,–
Cc1cccn2c(=O)c3cc(C(=O)NCCCN4CCOCC4)n(C)c3nc12,–,–,21.1% (inactive),–
CC(=O)c1ccc(OCCCC(=O)Nc2cccc(S(=O)(=O)N(C)C)c2)cc1,inactive,1.3%,–,–
Cc1nc2nc(NC(=O)c3ccco3)nn2c(C)c1Cl,–,16.3%,6.53% (inactive),–
C=CCNC(=S)NNC(=O)c1ccc(Br)cc1,–,-6.86%,-0.112% (inactive),–
CCC1CCCCN1CCCNC(=O)c1ccc2c(c1)NC(=O)CS2 (stereo unspecified),inactive,20.8%,–,–
COc1ccc(NC(=O)Cc2ccccc2)cc1,inactive,-1.56%,–,–
Cc1cccc(C)c1NC(=O)CN(C)C(=O)/C=C/c1cccs1,–,-17%,26% (inactive),–
CCc1ccc(C(=O)c2oc3nc(C)cc(C)c3c2N)cc1,–,-19.5%,–,25.9 µM (active)
CCc1ccc(C(=O)c2cnc3ccc(OC)cc3c2N2CCN(CC)CC2)cc1,–,-13.9%,-4.3% (inactive),–
COc1ccc(NC(=O)CSc2nncs2)cc1S(N)(=O)=O,–,–,-14% (inactive),–
CCOC(=O)C1CCN(C(=O)CC(NS(=O)(=O)c2ccc(OC)cc2)C(C)C)CC1 (stereo unspecified),–,5.69%,8% (inactive),–

SMILES,outcome,cell number change,"lipid storage change, negative = inhibition",Potency
COc1cccc2sc(NNC(=O)COc3ccccc3)nc12,–,5.71%,-1.29% [at 9.22 µM] (inactive),–
COc1cccc(CC(=O)N(CCC2=CCCCC2)c2c(N)n(Cc3ccccc3)c(=O)[nH]c2=O)c1,–,-11.8%,24.1% (inactive),–
CC(C)CN(C(=O)CCC(=O)OCC(=O)N(C)c1ccccc1)c1c(N)n(CC(C)C)c(=O)[nH]c1=O,inactive,–,–,–
CCC(C)OC(=O)C1=C(C)OC23OC(N)=C(C#N)C12C(=O)c1ccccc13 (stereo unspecified),inactive,2.42%,–,–
COC(=O)c1ccc(NS(=O)(=O)c2ccc(OC)cc2)cc1,inactive,–,–,–
COc1ccccc1-n1c(SCC(=O)N2CCOCC2)nc(O)cc1=O,inactive,-21.1%,–,–
Cc1cccc(/N=C/c2nc(-c3ccccc3Br)oc2O)n1,–,18.5%,8.31% (inactive),–
O=C(CCCSc1ccc(Cl)cc1)Nc1cc(S(=O)(=O)N2CCOCC2)ccc1O,–,-18.8%,5.44% (inactive),–
Cc1cc(C)c(C)c(S(=O)(=O)N[C@@H](C)C(=O)OCC(N)=O)c1C,–,-24.5%,-8.61% (inactive),–
CN(C)CC(=O)Nc1ccc2cn[nH]c2c1,–,-1.8%,0.452% (inactive),–
O=S(=O)(NC1CC1)c1ccc(S(=O)(=O)N2CCN3CCCC3C2)cc1 (stereo unspecified),–,-22%,-25.1% (inactive),–
COc1ccc(-c2cc(C(=O)NN)[nH]n2)cc1OC,inactive,0.0556%,–,–
COCCOc1ccc(C(F)(F)F)cc1NC(=O)COC(=O)c1c(C)noc1C,–,-13.3%,-14% (inactive),–
Cc1ccc(-c2cc(C(=O)NCCCN3CCCC3)c3ccccc3n2)cc1C,inactive,–,–,–
O=C1C2C(C(=O)N1CCc1ccccc1)C1C=CC2C12CC2 (stereo unspecified),–,-11.6%,–,23.1 µM (active)
O=C(NCCCN1CCOCC1)C1(c2ccccc2)CCOCC1,–,2.27%,–,3.66 µM (active)
O=c1c2cc(Br)ccc2[nH]c(=S)n1Cc1ccccc1,–,–,48.1% (inactive),–
COc1cnc(-c2ccccn2)nc1Oc1c(C)cccc1C,inactive,–,–,–
NC(=O)CS(=O)(=O)c1ccc(Cl)cc1,–,0.328%,-4.86% (inactive),–
Cc1ccc(CSc2nsc(C)c2C#N)cc1,–,8.89%,16.1% (inactive),–
COc1ccc(CCN(C)C(=O)c2cc(=O)c3ccccc3o2)cc1OC,–,-2.86%,–,0.731 µM (active)
CN1CCN(C(=O)C2=C[C@@H](c3csc4ccccc34)C[C@@H](OCc3ccc(CO)cc3)O2)CC1,–,5.1%,6.22% (inactive),–
COC1=C/C(=C/c2c(N)n3nc(CC(=O)N4CCCCC4)sc3nc2=O)C=CC1=O,–,-9.68%,–,14.6 µM (active)
Cc1ccc(-n2c(C)cc(C(=O)COC(=O)c3ccc[nH]c3=O)c2C)cc1C,–,-2.22%,1.49% (inactive),–
CN1CCN(C(=O)CCn2c(=O)c3cccn3c3cccnc32)CC1,–,17.7%,-18.5% (inactive),–

SMILES,outcome,cell number change,"lipid storage change, negative = inhibition",Potency
CCOC(=O)N1CCN(C(=O)c2ccc3nc(N4CCCCC4)sc3c2)CC1,–,-1.93%,-10.6% (inactive),–
O=C(c1cccnc1)N1CCN(S(=O)(=O)c2ccc(Cl)cc2)CC1,–,-4.89%,-0.561% (inactive),–
Cc1ccc(S(=O)(=O)Nc2ccc3nc(C)sc3c2)c(C)c1,–,24.9%,–,10.3 µM (active)
COc1ccc(Nc2c3c(nc4ccccc24)CCC3)cc1,–,21.3%,5.42% (inactive),–
CC(=O)Nc1ccc(S(=O)(=O)NCCC(=O)OCc2nc(N)nc(Nc3ccccc3C)n2)cc1,inactive,3.4%,–,–
Cc1ccc2sc(NC(=O)CN3C(=O)c4ccccc4C3=O)nc2c1C,–,-0.832%,19.1% (inactive),–
CN(C)C(=O)c1c2c(nc3ccccc13)CCCC2,inactive,1.75%,–,–
C=CCNC(=O)c1ccccc1NC(=O)c1ccc(Cl)c(S(=O)(=O)Nc2ccccc2)c1,–,-6.78%,-5.77% (inactive),–
CC1(C)CC(=O)C2=C(C1)N=C1SCCC(=O)N1C2c1ccccc1 (stereo unspecified),–,9.02%,18.4% (inactive),–
Cc1ccc(NC(=O)CC(NC(=O)c2ccccc2Cl)c2ccccc2)nc1 (stereo unspecified),inactive,12.3%,–,–
O=C(Nc1ccc(F)cc1)c1ccc(CN2CCc3ccccc3C2)cc1,–,-4.53%,–,5.17 µM (active)
O=C(CSc1ncnc2nc[nH]c12)c1ccc(Cl)cc1,–,-11.7%,4.43% (inactive),–
COCCNC(=O)c1cccc2c1-c1ccccc1C2=O,–,-10.2%,-7.63% (inactive),–
COC(=O)CCCCCN1C(=O)NC(c2ccccc2)C(C(=O)OCc2ccccc2)=C1C (stereo unspecified),–,10%,13.9% (inactive),–
Cc1ccc(OCCSc2ncnc3sc(C)c(C)c23)cc1C,–,-4.8%,9.62% (inactive),–
Cc1cc(Cn2nc(-c3ccccc3)cc2C(=O)NCC2CC2)on1,–,-12.8%,-21.7% (inactive),–
COc1ccc(C(=O)NCCCCNC(=O)c2ccc(OC)c(OC)c2)cc1OC,inactive,11.4%,–,–
COc1ccc(C(c2nnnn2C(C)(C)C)N2CCN(C(=O)c3ccco3)CC2)cc1 (stereo unspecified),inactive,15.4%,–,–
O=C(NC1CCCC1)C(c1ccncc1)N(C(=O)Cc1cccs1)c1ccc(F)cc1 (stereo unspecified),–,3.33%,–,29.1 µM (active)
C/C(CC(=O)Nc1cccc(C(F)(F)F)c1)=N\NC(=O)c1ccncc1,–,-7.89%,–,4.61 µM (active)
O=C(CSc1nncs1)Nc1ccc(Cl)cn1,–,-5.79%,-2.98% (inactive),–
CCc1nn(CCCC(=O)N2CCC(C)CC2)c(=O)c2cc3occc3n12,–,–,–,4.11 µM (active)
COc1cc(C(C(=O)NC(C)(C)C)N(C(=O)CNC(=O)c2cccs2)c2ccc(C(C)C)cc2)cc(OC)c1OC (stereo unspecified),inactive,12.2%,–,–
O=S(=O)(NC1CC1)c1ccc(S(=O)(=O)N2CCC3(CC2)OCCO3)cc1,inactive,0.569%,–,–
COc1ccc(CNC(=O)c2cc(=O)c3cc(C)c(C)cc3o2)cc1,–,22.5%,25% (inactive),–

SMILES,outcome,cell number change,"lipid storage change, negative = inhibition",Potency
COc1cc(NC2c3ccccc3C(=O)N2c2ccc(C)cn2)cc(OC)c1OC (stereo unspecified),–,9.33%,1.47% (inactive),–
CCc1ccc(-c2ccc(SCc3ccccn3)nn2)cc1,–,-1.78%,1.79% (inactive),–
CC1CCCCN1C(=O)CSc1nnc2c(n1)[nH]c1ccccc12 (stereo unspecified),–,8.97%,–,0.58 µM (active)
O=C(c1ccccc1)N1CCN(CC(O)COc2ccc(Br)cc2)CC1 (stereo unspecified),inactive,–,–,–
Cc1cc(C)nc(SCC(=O)Nn2cnnc2)n1,–,-0.845%,-6.33% (inactive),–
CC1Cc2cc(S(=O)(=O)NCc3ccccc3)ccc2N1C(=O)C1CC1 (stereo unspecified),–,-26.2%,-7.65% (inactive),–
COc1ccc(C(=O)NCC(=O)NCCc2c[nH]c3ccccc23)cc1OC,–,7.36%,5.27% (inactive),–
Cc1cc(=O)oc2cc(OCC(=O)NCCCN3CCCC3=O)c(Cl)cc12,inactive,-17.4%,–,–
COc1ccc(-c2nc(CS(=O)(=O)CC(=O)NCc3cccc(Br)c3)c(C)o2)cc1,–,10.1%,–,13 µM (active)
CCOC(=O)C1CCCN(C(=O)Cc2ccc(C)cc2)C1 (stereo unspecified),–,14.8%,-0.343% (inactive),–
COc1cccc(N2C(N)=NC(N)=NC2(C)C)c1,–,-1.01%,-15.5% (inactive),–
C#CCOc1ccc(C2C3=C(CC(C)(C)CC3=O)N(CC(=O)O)C3=C2C(=O)CC(C)(C)C3)cc1OC,–,-7.42%,–,10.3 µM (active)
O=C(c1ccc(N2CCN(C(=O)c3ccccc3)CC2)cc1)c1cccc(F)c1,–,0.901%,–,2.06 µM (active)
COc1ccc(-c2nn(CCC#N)cc2C=C(C#N)C#N)cc1,inactive,16.7%,–,–
Cc1cnc(C(=O)OCc2c(C)cc(C(C)(C)C)cc2C)cn1,–,3.78%,-22.9% (inactive),–
COc1ccc([C@H]2CC(=O)C=C(c3ccc(OC)c(F)c3)C2)cc1,–,1.81%,–,0.731 µM (active)
O=C(NCc1ccc2c(c1)OCO2)c1ccc(Br)s1,–,15.1%,18.6% (inactive),–
CCC(CC)NC(=O)COC(=O)c1ccc2c(c1)C(=O)N(Cc1ccco1)C2=O,–,-0.427%,-29.9% (inactive),–
O=C(CSc1nnc(Nc2ccccc2F)s1)NC1CCCC1,–,-17.4%,–,11.6 µM (active)
Brc1ccc(CSc2nnc(-c3ccco3)o2)cc1,–,-8.74%,4.11% (inactive),–
C/C(=N/NC(=O)c1ccc2nc[nH]c2c1)c1cccs1,–,9.11%,10.5% (inactive),–
CC(C)(C)CC(=O)Nc1nn[nH]n1,–,-2.51%,2.6% (inactive),–
C=CCOc1cccc(C(=O)N2CCCC(CNS(=O)(=O)c3cccs3)C2)c1 (stereo unspecified),–,11.7%,10.9% (inactive),–
Cc1cc(C)n2nc(C(=O)NNC(=O)c3ccc(Cl)cc3)nc2n1,–,-28%,–,18.4 µM (active)
